The full list was thinned out, with hits kept by preference.
RMI-FANCM inh: RMI-FANCM interaction inhibition | Fluorescence polarization, RMI core complex with F-MM2 peptide; hits give low values | FP signal (polarization) at 33 µM | 0.58% of 70,000 active | AID 1159607; in the data active = FP signal below about 40
* hit, by the source's call; ! = a repeat was not active.

SMILES	RMI-FANCM inh
Cc1ccc(C(C)C)c(OCC(=O)N=Nc2c(O)[nH]c3ccc([N+](=O)[O-])cc23)c1	11*
Cc1oc(-c2cccc(C(F)(F)F)c2)cc1C(=O)Nc1ccc(S(N)(=O)=O)cc1	64
O=C(COc1ccccc1F)Nc1ccc2c(c1)CCC(=O)N2Cc1ccccc1	54
NS(=O)(=O)c1ccc(NC(=O)CSc2nnc(-c3sc4ccccc4c3Cl)o2)cc1	71
Cc1noc(C)c1S(=O)(=O)N1CCC(C(=O)O)CC1	56
COCCN1CCCc2ccc(NS(=O)(=O)Cc3ccc(Cl)cc3)cc21	-27*
O=C(CCc1ccccc1)N/N=C\c1ccccc1	56
COCCNC(=O)Cn1cc(-c2nnc(-c3ccco3)o2)c2ccccc21	72
O=c1[nH]c(=S)c2c(n1Cc1ccco1)CCCC2	63
COc1ccccc1OCC(O)CNC(C)(C)C (stereo not given)	71
C=CC(=O)Oc1ccc(N2C(=O)c3cccc([N+](=O)[O-])c3C2=O)cc1	58
Cc1cccc(NC(=O)COc2cccc3ccc(N4CCC(Cc5ccccc5)CC4)nc23)c1C	55
Nc1ccc2c(c1)N(C(=O)C1CCCC1)CC2	72
N/C(CC(=O)Nc1ccc(F)c(F)c1F)=N/O	35*
COc1ccc(C2=NN(C(=O)CCC(=O)O)C(c3cn(-c4ccccc4)nc3-c3ccccc3)C2)cc1 (stereo not given)	56
N#C/C(=C/C1=Cc2ccccc2OC1)c1nc2ccccc2s1	-59
COc1cc2cc(=O)[nH]c(C)c2cc1OC	50
Cc1cc(C(=O)CN2C(=O)C(=O)c3cc([N+](=O)[O-])ccc32)c(C)o1	66
CCOC(=O)N/N=C\c1ccc(Cl)cc1	53
COc1cc([N+](=O)[O-])cc2sc(NC(=O)CCSc3ccc(F)cc3)nc12	55
O=C(O)c1cc(O)c2c(c1)[C@@H]([C@@H]1c3cc(C(=O)O)cc(O)c3C(=O)c3c(O[C@H]4O[C@H](CO)[C@@H](O)[C@H](O)[C@H]4O)cccc31)c1cccc(O[C@H]3O[C@H](CO)[C@@H](O)[C@H](O)[C@H]3O)c1C2=O	34*
Cc1nc(Sc2nc3ccccc3o2)c2c3c(sc2n1)CCCC3	30*
CC12CCC(C(=O)NCC(F)(F)F)(C(=O)C1=O)C2(C)C (stereo not given)	56
O=C(Nc1cccc(F)c1)c1csc2nc(-c3ccc(F)cc3)cn12	81
Cc1cc(C)c(S(=O)(=O)Nc2cc(Cl)c(O)c3ccccc23)cc1C	25*
SMILES	RMI-FANCM inh
C/C(=N/O)c1ccc(OC(=O)c2ccc(Br)o2)cc1	59
C=CCn1c(N)c(C(=O)NCc2ccc(OC)cc2)sc1=S	66
COc1ccc(C(=O)Nc2ccc(N3CCN(C(=O)OC(C)(C)C)CC3)nc2)cc1	54
COc1cccc(NC(=O)N2CCCC(c3nnc(CC(C)(C)C)o3)C2)c1 (stereo not given)	62
COc1ccccc1N=Cc1ccccc1OC(=O)c1ccccc1Br	58
N#C/C(=C/c1ccc(Br)o1)c1nc(-c2ccc(F)cc2)cs1	56
O=C(Nc1nc(CN2CCc3ccccc3C2)cs1)c1ccc(C(F)(F)F)cc1	67
O=S(=O)(N=C(Nc1ccc2ccccc2c1)c1ccccc1)c1ccc(Cl)cc1	63
CC(=O)Nc1cccc(NC(=O)C(=O)NCCCN(C)C)c1	54
Cc1ccc2nc(-c3ccc(NC(=O)c4cc5cc([N+](=O)[O-])ccc5s4)cc3)sc2c1	64
Cc1ccc(Cl)cc1N/C=C(\C#N)c1nc(-c2cc3cc(Br)ccc3oc2=O)cs1	58
O=C1C(NS(=O)(=O)c2ccccc2)=CC(=NS(=O)(=O)c2ccc(F)cc2)c2ccccc21	58
CCCOc1ccc(S(=O)(=O)Nc2ccc3c(c2)CCC(=O)N3Cc2ccccc2)cc1	66
Cc1cc(=O)c2nncn2[nH]1	63
CC(C)(C)NCC(O)COc1cccc2c1C[C@H](O)[C@H](O)C2 (stereo not given in full)	-57*!
COc1ccc(-c2csc3c(=O)n(Cc4ccccc4F)cnc23)cc1	66
c1ccc(Oc2cccc(Oc3ccccc3)c2)cc1	58
COc1cccc(OCC(=O)NCC(c2ccsc2)N2CCN(C)CC2)c1 (stereo not given)	84
O=C(CN1C(=O)/C(=C/c2ccco2)SC1=S)Nc1ccc(C(=O)O)cc1	64
COc1cccc(CNC(=O)C(=O)Nc2cc(C)nc3ccccc23)c1	82
CN1C(=O)c2cccc(NC(=O)c3c(F)cccc3Cl)c2C1=O	69
O=C(Cc1cc(=O)[nH]c(SCc2ccccc2)n1)Nc1ccc(OC(F)(F)F)cc1	67
COc1ccc(C(c2c(C)[nH]c3ccccc23)c2c(C)[nH]c3ccccc23)c(OC)c1	16*
Cn1c(SCC(=O)c2ccc3c(c2)OCCO3)nnc1-c1ccc2ccccc2c1	82
O=[N+]([O-])c1ccc(SC2=NCCN2)c(Cl)c1	53
O=C(NCCC1=CCCCC1)NC1CC(=O)N(c2ccc3c(c2)OCCO3)C1 (stereo not given)	56
